The list is not random: actives were taken first. Their share in the collection is about 6.5%.
Marburg entry inh: Marburg virus entry inhibition; AID 540276; Marburg virus pseudotyped entry inhibition, cell reporter; 1.8% of 300,000 active; Potency, µM (series often up to 37.8 µM), for inactives: at the highest dose activity change, negative = inhibition, actives largely listed as inhibitors; calls by dose curve; tested in HEK293 cells; also: potency is read from the fitted curve at half-maximal effect
Lassa entry inh: blocks Lassa virus binding to or entry into cells; Potency, µM (doses to about 37.9 µM), without a hit: top-dose activity change, negative = inhibition, usual class: inhibitors; 1.2% of 300,000 active; Lassa virus pseudotype entry inhibition, cell reporter; AID 540256; calls by dose curve; tested in HEK293 cells; also: potency is read from the fitted curve at half-maximal effect; nearly all actives have a fitted effect of over 50% in size
VACV mCherry inh: vaccinia inhibition (mCherry reporter); Vaccinia virus mCherry reporter infection, fluorescence; 0.63% of 310,000 active; Potency, µM (titrated, usually from 36.5 µM), inactives show at the top dose activity change, negative = inhibition, usual class: inhibitors; calls by dose curve; tested in A549 cells; also: potency is read from the fitted curve at half-maximal effect; nearly all actives have a fitted effect of over 35% in size
HCMV antiviral: blocks human cytomegalovirus replication; 4.5% of 410,000 active; activity change, negative = inhibition, % at 57.5 µM; HFF cells, HCMV-luciferase reporter, 72 h; hits give low values; in the data active = activity change below about -60%; inconclusive = no clear call, values can overlap the other calls; inactive = above about -39%
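Two compound doses tested in HFFs infected with HCMV-luciferase, MOI 1 PFU/cell, 72 h at 37C. Lysate luminescence read with OneGlo; data normalized against buffer-only and 10uM Salinomycin inhibitor controls.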
Vaccinia Venus: inhibitors of vaccinia virus (Venus reporter); Vaccinia virus Venus reporter expression, fluorescence; Potency, µM (highest dose often 36.5 µM), for the others: at the highest dose activity change, negative = inhibition, most hits filed as inhibitors; 0.46% of 330,000 active; AID 720580; calls by dose curve; tested in A549 cells; also: potency is read from the fitted curve at half-maximal effect; nearly all actives have a fitted effect of over 30% in size
FMDV inh: antivirals against foot and mouth disease virus; FMDV antiviral cell-based qHTS; 1.2% of 410,000 active; Potency, µM (doses to about 57.9 µM), for the others: top-dose activity change, negative = inhibition, most hits filed as inhibitors; calls by dose curve; tested in HEK293T cells; also: read-out not given here; potency is read from the fitted curve at half-maximal effect; nearly all actives have a fitted effect of over 45% in size
Numbers without * were called inactive; i = inactive; ? = inconclusive; . = no result given; [ ] = another dose, or the depositor's remark. % is scaled to controls: 0 for no effect and ±100 for the full control effect.

SMILES	Marburg entry inh	Lassa entry inh	VACV mCherry inh	HCMV antiviral	Vaccinia Venus	FMDV inh
O=C(Cn1cc(SCc2ccc(F)cc2)c2ccccc21)N1CCCCC1	.	-2%[46.1 µM]	-12%	24	-11%	26%
CN1CCN(Cc2c(C(=O)N/N=C/c3cccc(Br)c3)nnn2-c2nonc2N)CC1	.	.	.	-60*	.	-17%
COc1ccc(NC(=O)c2cccc3c2C(=O)c2ccc(-c4ccc(F)cc4OCc4ccccc4)cc2S3(=O)=O)cc1	.	.	-17%	-64*	?	-2%
O=C(CSc1ccc(F)cc1)Nc1ccc(Br)cc1	.	.	-7%	16	-30%	76%
Cc1cc(C(=O)COC(=O)c2ccccc2O)c(C)n1CC1CCCO1 (stereo not given)	.	.	.	-73*	.	35µM*
COC(=O)C1=C(C)N(Cc2cccc(C(F)(F)F)c2)C(=NCC2CC2)NC1c1cccc(C(F)(F)F)c1 (stereo not given)	.	.	.	-85*	.	.
Cc1nn(C)cc1C1C(C#N)=C(N)N(c2ccc(F)c([N+](=O)[O-])c2)C2=C1C(=O)CCC2 (stereo not given)	-11%	21%	10µM*	2	?	-30%
C=CCOC(=O)N[C@@H](c1cccc(OC)c1)[C@@H](C)C=CCC(=O)O	7%[14.2 µM]	.	.	.	.	.
COc1ccccc1N1CCN(c2ccc(-c3ccccc3)nn2)CC1	1.6µM*	3.5µM*	?	-96*	-26%	-61%
COc1ccccc1CNC(=O)CN1C(=O)CCc2cc(S(=O)(=O)N3CCOCC3)ccc21	.	?	-4%	3	2%	1%
CC1CCC(C(C)C)C(OC(=O)Cn2c(COc3ccccc3)[n+](C)c3ccccc32)C1 (stereo not given)	?	?	?	-100*	?	28µM*
CCCCCCCCCCCCCC(=O)O[C@@H]1[C@@H](C)[C@@]2(O)[C@@H](C=C(CO)C[C@@]3(O)C(=O)C(C)=C[C@@H]23)C2C(C)(C)[C@@]21OC(C)=O (stereo not given in full)	22µM*	6.5µM*	.	.	.	.
COc1ccc(NC(=O)/C=C/c2c(Cl)nc3ccccn23)cc1	.	.	.	-62*	.	-3%
CCOc1ccc(N(CC(=O)Nc2ccccc2OC)S(=O)(=O)c2ccccc2)cc1	.	.	.	-87*	.	2%
CC(C)CCNc1nc2c(c(=O)[nH]c(=O)n2C)n1CC(O)COC(C)C (stereo not given)	-13%	0%	.	-66*	-15%	-3%
O=C(NCc1ccc(Cl)cc1)C(=O)c1cn(CC(=O)N2CCOCC2)c2ccccc12	.	.	.	-87*	.	-10%
CC1=CC(C)(C)N2C(=O)C3(SCC(=O)N3c3ccc(F)cc3)c3cc(C)cc1c32 (stereo not given)	?	-3%	.	-67*	.	18µM*
Cc1ccccc1OCC(=O)NCC(=O)OCC(=O)c1ccc(F)cc1	.	.	20%	.	-15%	.
CCCNC(=O)OC[C@H]1O[C@H](CCON=Cc2ccc(C(=O)N3[C@H](C(=O)OC)CC[C@H](C)[C@@H]3c3ccc(C)cc3)cc2)C=C[C@H]1Oc1ccc(OC)cc1	-28%[14.2 µM]	-24%[14.3 µM]	.	.	.	.
COC(=O)Cc1nnn2c1[C@H](C)[C@H](C(C)(C)C)OCC2	.	.	.	-13	.	.
CC(C)CNC(=O)c1coc(=O)c(Br)c1	?	16µM*	.	-77*	.	?
Clc1ccc(-c2cn(-c3ccccc3)c3[n+]2CCS3)cc1	?	?	-3%	-72*	-4%	-16%
C=CCN1[C@H](C)[C@H](c2ccccc2)Oc2cc(Br)ccc2S1(=O)=O	.	.	.	-32	.	.
Cc1cc(C)c2nc(SCC(=O)N3CC(=O)Nc4ccccc43)c(C#N)cc2c1	?	?	?	-88*	?	?
CC(C)(C)c1ccc(Oc2ccc(NC(=O)c3ccccc3C(=O)O)cn2)cc1	.	.	.	-63*	.	?
SMILES	Marburg entry inh	Lassa entry inh	VACV mCherry inh	HCMV antiviral	Vaccinia Venus	FMDV inh
O=C(c1n[nH]c2c1CCCC2)N1CCOc2ccc(C(O)C3CCCCC3)cc2C1 (stereo not given)	.	.	-3%	.	-2%	-12%
Cn1c(CCN2CCOCC2)nc2cc(NC(=O)COc3ccc([N+](=O)[O-])cc3)ccc21	.	.	.	-30	.	-17%
COc1cc(NC(=O)CC(c2ccc(C)cc2)N2Cc3ccccc3C2=O)cc(OC)c1 (stereo not given)	.	-19%[46.1 µM]	-24%	13	-7%	20%
O=C(CSc1ccccn1)N1CCN(c2cccc(Cl)c2)CC1	-5%	7%	.	-73*	.	0%
CCNCc1nc2cc(Cl)ccc2c(=O)[nH]1	-7%	0%	-11%	-69*	-20%	-8%
Fc1ccc(N2CCN(Cc3ccc4c(c3)CN(Cc3cccn3-c3cccnc3)CCO4)CC2)cc1	.	.	-5%	.	-4%	?
CCCc1c(OCC(O)COc2ccc3c(=O)cc(C(=O)O)oc3c2CCC)ccc(C(C)=O)c1O (stereo not given)	.	.	.	.	.	-6%
COc1ccc(CCNCCC(c2ccccc2)c2ccccc2)cc1OC	.	.	i	24	-12%	?
CCOC(=O)c1c(C)oc2ncnc(N3CCN(c4ccc(C)cc4C)CC3)c12	-13%[46.1 µM]	4%[46.1 µM]	4%	4	3%	?
CC(C)(C)NC[C@H](O)c1ccccc1Cl	15%	.	.	.	.	.
COc1ccc(-c2noc(CCC(=O)NC3CCCC3)n2)cc1	1%[46.1 µM]	-8%[46.1 µM]	-14%	?	5%	-5%
CC(C)OCCCNC(=O)CN1C(=O)c2cccnc2Sc2ccccc21	.	-3%[46.1 µM]	3%	10	-2%	-17%
CCCc1nc2ccccc2c(=O)n1CCc1ccccc1	?	2.5µM*	-24%	-26	-23%	?
COc1ccccc1-c1noc(CCCC(=O)Nc2cc(C)ccc2C)n1	-7%[46.1 µM]	-5%[46.1 µM]	-9%	-7	-6%	-21%
CC#CC[N+](C)(C)CCCCCCCCCCCC	10µM*	?	.	-101*	.	13µM*
O=C(NC(=S)Nc1cccc(S(=O)(=O)NC2=NCCC2)c1)c1cc(-c2ccco2)nc2ccccc12	?	-12%	?	-81*	-19%	-10%
CCc1ccccc1OCC(=O)Nc1cccc(S(=O)(=O)NCc2ccco2)c1	.	.	.	-15	.	-13%
Cn1c(=NC(=O)CCl)sc2ccccc21	?	?	?	-99*	-29%	?
COCCCN(C(C)=O)c1nc(-c2ccc(OC)cc2)cs1	?	10µM*	.	84	.	-8%
CN1C(=O)C(n2cccc2)c2ccccc21 (stereo not given)	.	.	.	0	.	.
C[C@@H]1CN([C@H](C)CO)C(=O)c2cc(NC(=O)Nc3ccccc3)ccc2O[C@@H](C)CCCCO[C@H]1CN(C)S(C)(=O)=O	.	.	.	10	.	.
Cc1cc(C(=O)CSc2nc3ccccc3[nH]2)c(C)n1Cc1ccco1	?	4µM*	-5%	-85*	-20%	-72%
Cc1ccc(OCc2nnc(SCC(=O)Nc3cccc4ccccc34)n2-c2ccccc2)cc1	13µM*	?	?	26	?	-24%
COc1cc(NCc2ccccc2O)c2ncccc2c1	?	?	?	18	-10%	8%
O=C(CCS(=O)(=O)c1ccc(Br)cc1)Nc1ccc(Cl)c(C(F)(F)F)c1	.	-20%[46.1 µM]	11µM*	?	?	-14%
